Anthrax LF prot: Bacillus anthracis LF protease inhibitors, primary screen, biochemical, multiplex microsphere, MLPCN library. Lethal factor (Bacillus anthracis), P15917. multiplex microsphere protease cleavage assay. inhibition, % at 10 µM. 0.12% of 360,000 active; further: plate controls were buffer without enzyme for full effect and enzyme alone for no effect
Target sequence (P15917 whole entry, looked up): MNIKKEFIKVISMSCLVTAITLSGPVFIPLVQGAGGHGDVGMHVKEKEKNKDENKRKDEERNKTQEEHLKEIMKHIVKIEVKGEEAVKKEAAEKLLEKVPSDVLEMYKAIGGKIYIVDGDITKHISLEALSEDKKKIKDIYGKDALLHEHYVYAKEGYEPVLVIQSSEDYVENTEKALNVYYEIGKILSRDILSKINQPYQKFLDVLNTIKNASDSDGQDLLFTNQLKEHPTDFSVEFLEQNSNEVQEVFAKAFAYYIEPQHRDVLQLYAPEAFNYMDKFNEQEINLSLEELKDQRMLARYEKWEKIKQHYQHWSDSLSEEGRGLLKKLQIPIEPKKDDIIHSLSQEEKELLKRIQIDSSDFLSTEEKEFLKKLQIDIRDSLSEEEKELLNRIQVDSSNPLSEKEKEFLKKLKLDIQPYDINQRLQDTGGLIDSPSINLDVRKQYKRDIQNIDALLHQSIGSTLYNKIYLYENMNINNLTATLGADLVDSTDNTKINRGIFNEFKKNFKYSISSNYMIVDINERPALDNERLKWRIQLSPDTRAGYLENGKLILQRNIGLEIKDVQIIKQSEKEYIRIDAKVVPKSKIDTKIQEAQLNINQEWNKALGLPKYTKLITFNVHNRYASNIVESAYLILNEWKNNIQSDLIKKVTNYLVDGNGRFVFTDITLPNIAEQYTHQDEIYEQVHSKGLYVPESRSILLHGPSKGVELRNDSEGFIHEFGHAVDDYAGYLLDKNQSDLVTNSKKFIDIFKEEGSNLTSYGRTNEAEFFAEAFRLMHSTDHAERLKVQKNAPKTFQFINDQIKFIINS
BoNT-F LC inh: BoNT/F light chain protease inhibitors, primary screen, biochemical, flow cytometry, MLPCN library | Multiplex microsphere protease cleavage assay | inhibition, % at 10 µM | 0.22% of 360,000 active | AID 588497, 2011; in the data active means inhibition above about 35%, passing the limit was not always enough; inconclusive means no clear call, values can overlap the other calls; further: plate controls were buffer without enzyme for full effect and enzyme alone for no effect
Autofluor counter: flagged as autofluorescent in microsphere protease counterscreen; compound autofluorescence counterscreen, microsphere flow cytometry; active compounds read high; fluorescence intensity (concentration not given with the values); 3.1% of 360,000 active; AID 624483; in the data active means fluorescence intensity above about 16000; inconclusive means no clear call, values can overlap the other calls
SSB-PriA inh: inhibitors of Klebsiella pneumoniae PriA binding to SSB C-terminal tail, primary screen, biochemical, AlphaScreen; 0.6% of 430,000 active; PriA–SSB C-terminal tail interaction (Klebsiella pneumoniae); inhibition, % at 33 µM; AlphaScreen SSBct-PriA binding, biotinylated peptide; in the data active means inhibition mostly above about 37%, no sharp cut-off; inactive means mostly below about 20%;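 further: plate controls were negative control peptide for no effect and reference peptide for full effect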
BoNT A protease: BoNT/A light chain protease inhibitors, primary screen, biochemical, flow cytometry, MLPCN library; Botulinum neurotoxin type A light chain protease (Clostridium botulinum A str. ATCC 3502); multiplex microsphere protease substrate cleavage; inhibition, % at 10 µM; AID 588499, 2011; 0.17% of 360,000 active; further: plate controls were buffer without enzyme for full effect and enzyme alone for no effect
Numbers without * were called inactive; ? = inconclusive; · = not tested or not shown. Sampled rows, rich in hits. Any-hit rate of the full collection: about 3.1%. Unless noted, no stated cut-off is given here; in the data, active means inhibition above about 30%; inconclusive means no clear call, values can overlap the other calls; inactive means below that.

SMILES | Anthrax LF prot | BoNT-F LC inh | Autofluor counter | SSB-PriA inh | BoNT A protease
CSCCC(NC(=O)c1ccccc1)C(=O)NC1CC1 (stereo not given) | -2.1 | -5.7 | 23748* | 2.6 | ?
COc1ccc(N2CCN(CCNC(=O)COc3ccc(F)cc3)CC2)cc1 | · | · | · | -3.0 | ·
Cc1ccccc1C1=Nn2c(nnc2-c2ccco2)SC1 | 1.0 | ? | 3750 | -3.4 | 5.1
O=[N+]([O-])c1cc(F)c(N2CCCC2)cc1N1CCc2ccccc2C1 | · | · | · | 32.8 | ·
CC(C)c1nnc(SCC(=O)N2CCCCC2)c2c1cnn2-c1ccc(F)cc1 | · | · | · | -4.0 | ·
O=C(CSc1ncc(-c2ccccc2)[nH]1)Nc1nc2ccccc2s1 | · | · | · | 37.0* | ·
CC(=O)c1cccc(NC(=O)CSc2nc(N3CCCCC3)nc(N3CCCCC3)n2)c1 | -3.7 | -3.5 | 3999 | -9.7 | 0.1
Cc1c(NC(=O)c2ccccc2)c(=O)n(-c2ccccc2)n1C | 2.8 | 2.5 | 3241 | -7.0 | -0.2
Cc1nc(-c2ccccc2)cc(N2CCCC2)n1 | -0.9 | 1.5 | 23051* | -0.3 | ?
O=C(Nc1ccc2c(c1)OCCO2)c1ccc(S(=O)(=O)N2CCCCC2)cc1 | -3.7 | -2.3 | 16458* | -10.3 | -0.1
CSc1nnc(-c2cccn(Cc3ccccc3)c2=O)o1 | 11.4 | 1.0 | 3506 | -0.2 | 0.6
O=C(Nc1nc(C(=O)N2CCOCC2)co1)c1ccco1 | · | · | · | -6.0 | ·
COCCCNC(=S)NNC(=S)Nc1ccccc1 | 0.1 | -12.0 | 5310 | -5.4 | -2.0
Cc1ccc(N2C(=O)CC(Sc3ccccc3C(=O)O)C2=O)c(Br)c1 (stereo not given) | · | · | · | 4.0 | ·
CCNC(=O)CC1C(=O)N(c2ccccc2)C(=O)N1CCc1ccc(OC)c(OC)c1 (stereo not given) | 0.3 | 2.0 | 22965* | -16.4 | ?
COc1ccc(CN(C(=O)c2ccccc2[N+](=O)[O-])C2CCS(=O)(=O)C2)cc1 (stereo not given) | · | · | · | 10.0 | ·
COc1ccc(C(=O)CSc2ncccc2-c2nc3ccccc3[nH]2)cc1 | · | · | · | -2.0 | ·
Cn1cnnc1SCCN | · | · | · | -8.0 | ·
COC(=O)C1=C(C)NC(C)=C(C(=O)OC)C1c1cn(-c2ccccc2)nc1-c1ccco1 | -2.3 | -5.2 | 16749* | -3.8 | -1.5
C=CCOc1c(Br)cc(C2NC(=O)NC(C)=C2C(C)=O)cc1OCC (stereo not given) | -1.7 | 0.9 | 22042* | 0.3 | 2.8
O=C(Nc1nc2c(cc3c4c(cccc42)CC3)s1)c1sc2ccccc2c1Cl | · | · | · | -13.0 | ·
CC1(C)CC(NS(=O)(=O)c2ccc(S(=O)(=O)N3CCOCC3)cc2)CCO1 (stereo not given) | -5.2 | -0.9 | 19550* | -1.6 | -1.0
C=CCNC(=S)NNC(=O)Cn1c(-c2ccccc2)cc(=O)n2ncnc12 | 32.0* | ? | 3880 | -1.3 | -3.3
Cc1cc(C(C)(C)C)cc(S(=O)(=O)Nc2ccc(O)c(C(=O)O)c2)c1C | 0.1 | 2.9 | 20140* | -11.3 | ?
CS(=O)(=O)N1CC(C(=O)N2CCN(C(=O)c3ccco3)CC2)C1 | · | · | · | 80.0* | ·
SMILES | Anthrax LF prot | BoNT-F LC inh | Autofluor counter | SSB-PriA inh | BoNT A protease
C=CCn1c(SCCOc2ccc(OC)cc2)nnc1C(C)NC(=O)c1ccc(OC)cc1 (stereo not given) | -2.9 | -9.0 | 8159 | -15.0 | -0.3
C[N+]1(CC(=O)Nc2ccc(F)cc2)CCN(C(=O)c2ccco2)CC1 | -1.6 | 2.7 | 16539* | -10.8 | 0.3
O=C(CCSc1ccccc1)N1CCC(c2cccs2)CC1 | · | · | · | -41.0 | ·
CN1C(=O)C(C)(C)COc2ccc(NC(=O)c3ccccc3Cl)cc21 | · | · | · | 19.0 | ·
COc1ccc(CCn2c(O)c(C=NCc3ccc4c(c3)OCO4)c(=O)[nH]c2=O)cc1OC | 11.6 | 0.2 | 9798 | -10.9 | -0.8
Cc1cc(=O)[nH]c(SCC(=O)Nc2nc3c(s2)CCCC3)n1 | -5.2 | -6.5 | 5333 | -12.7 | -0.1
Cc1ccc(N2CC(C(=O)Nc3cccnc3)CC2=O)cc1 (stereo not given) | 1.0 | 1.5 | 23113* | -15.2 | 0.1
COc1ccc(NS(=O)(=O)c2ccc([N+](=O)[O-])cc2)cc1N1CCCC1=O | · | · | · | 5.0 | ·
Cc1n[nH]c(=S)n1N | · | · | · | -10.0 | ·
CCc1ccc(O)c2ncccc12 | · | · | · | 27.9 | ·
Cc1ccc2cc(CCNC(=S)NCCn3ccc4ccccc43)c(=O)[nH]c2c1 | · | · | · | 46.0* | ·
O=C(NCc1cncc(-c2cccs2)c1)[C@@H]1CC=CCC1 | · | · | · | -12.0 | ·
CC1(C)CC(=O)C2=C(C1)N(c1ccc(F)cc1)C(N)=C(C#N)C2c1cccs1 (stereo not given) | -2.0 | -1.2 | 3313 | 8.6 | -1.1
CCCCCCCc1c(C)nc(N2CCOCC2)[nH]c1=O | -0.4 | 1.5 | 11361 | 1.5 | -0.8
COc1ccc(C2=NOC(C(=O)NC(C)(C)C)C2)cc1 (stereo not given) | -1.7 | 1.2 | 22564* | -14.2 | 1.3
O=C(Nc1ccc(S(=O)(=O)N2CCCc3ccccc32)cc1)C1CCCO1 (stereo not given) | -3.0 | -3.2 | 17480* | -9.4 | -5.6
O=C(NCCOc1ccc(-c2ccccn2)nn1)c1ccccc1C(F)(F)F | · | · | · | 95.0* | ·
O=C1CSC(=O)N1CCN1C(=O)CC(N2C(=O)/C(=C/C=C/c3ccccc3)SC2=S)C1=O (stereo not given) | · | · | · | -1.0 | ·
CCOc1cc2[nH]c(=S)n(CCOC)c(=O)c2cc1OCC | -4.1 | -1.7 | 22228* | -0.5 | -1.2
CC(=O)Nc1cccc(C(=O)N/N=C/c2cccc(C)n2)c1 | -2.9 | 45.5* | 3846 | · | 1.8
C=CCn1c(C)c(C=C2C(=O)NC(=O)NC2=O)c2ccccc21 | -2.7 | ? | 3438 | -3.0 | 33.1*
O=C(NCCn1ccc(-c2cccs2)n1)c1ccsc1 | · | · | · | 2.0 | ·
NC(=O)C1CCN(Cc2nc3cc(Cl)ccc3c(=O)[nH]2)CC1 | 1.2 | -0.8 | 2847 | -12.5 | 0.2
CCC(C(=O)NCC#CCN(C)Cc1ccccc1)c1ccccc1 (stereo not given) | · | · | · | -15.0 | ·
O=c1[nH]c(C2CCCN(S(=O)(=O)c3ccc(F)cc3)C2)nc2c1nnn2Cc1ccccc1 (stereo not given) | -0.3 | 3.7 | 21368* | -7.3 | 2.4
SMILES | Anthrax LF prot | BoNT-F LC inh | Autofluor counter | SSB-PriA inh | BoNT A protease
Cc1ccc(C)c2[nH]c(=O)c(CN(Cc3ccco3)S(=O)(=O)c3ccc4c(c3)OCCO4)cc12 | -2.1 | 5.0 | 22529* | 2.7 | 3.1
CCN1CCN(c2cc(N3CCN(C(=O)c4ccco4)CC3)c3c4c(onc24)-c2ccccc2C3=O)CC1 | -18.2 | -63.8 | 2890 | 76.2* | 3.1
COc1ccc(C2OCC3(CO2)SC(=N)NC3=O)cc1 (stereo not given) | · | · | · | -7.8 | ·
Cc1ccccc1Nc1nc(N)nc(COC(=O)CCS(=O)(=O)c2ccccc2)n1 | -2.5 | -5.2 | 24248* | -0.3 | -0.8
COC(=O)C1=C(C)N(C)C(=O)NC1c1cc(Cl)c(O)c(OC)c1 (stereo not given) | -4.2 | -0.5 | 5831 | 3.4 | 0.2
CCn1nc(C(=O)Nc2nc(-c3ccc(OC)cc3)c(C)s2)cc1C | · | · | · | -5.0 | ·
COc1ccc(-c2cn3c(C(=O)Nc4ccc(F)cc4F)csc3n2)cc1 | · | · | · | -11.0 | ·
CN(C)c1ccc(NC(=O)Nc2cccc(Cl)c2)cc1 | -10.8 | -20.1 | 19659* | 53.9 | 1.6
CCN(CC)S(=O)(=O)c1cc(NC(=O)Cn2cnc3ccccc3c2=O)ccc1C | 3.8 | -0.4 | 16361* | -4.3 | -0.2
O=C(Nc1cccc(-c2nc3ncccc3o2)c1)c1sc2ccccc2c1Cl | -0.4 | 8.2 | 18637* | -2.0 | 7.5

High-throughput results as filed in PubChem BioAssay.
